PubChem BioAssay AID1159580 (chemical genetic matrix, 2015)
Among all 5,500 compounds or so, about 2,000 (36%) were called active. Not shown: some 18% with an inconclusive outcome. This is one part of the list. A number with no mark means an inactive call. No stated cut-off is given here; in the data, active means normalized growth mostly below about 0.91 (no sharp cut-off); inconclusive means no clear call, values can overlap the other calls; inactive means mostly above about 0.92.

Assay: chemical genetic growth profiling, strain panel (AID 1159580);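 further: tested at 20 µM; growth read once vehicle control cultures reached saturation at 30 °C; 1 = growth at the plate median or of vehicle wells; lower values mean less growth of the strain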
Conditions: S. cerevisiae deletion strains, growth OD
[1] = locus YAL013W, strain DEP1, active compounds read low
[2] = locus YAL040C, strain CLN3, active compounds read low
[3] = locus YCL061C, strain MRC1 (second series), active compounds read low
[4] = locus YDR363W, strain ESC2, active compounds read low
[5] = locus YER002W, strain NOP16, active compounds read low
[6] = locus YNL153C, strain GIM3, active compounds read low
[7] = locus YNL175C, strain NOP13, active compounds read low
[8] = locus YNL197C, strain WHI3, active compounds read low
[9] = locus YNL224C, strain SQS1, active compounds read low
[10] = locus YOR083W, strain WHI5 (second series), active compounds read low
[11] = locus YPL241C, strain CIN2, active compounds read low
[12] = locus YAR019C, strain CDC15, active compounds read low
[13] = locus YBL105C, strain PKC1, active compounds read low
[14] = locus YBR135W, strain CKS1, active compounds read low
[15] = locus YBR136W, strain MEC1, active compounds read low
[16] = locus YBR160W, strain CDC28, active compounds read low
[17] = locus YDL017W, strain CDC7, active compounds read low
[18] = locus YDL028C, strain MPS1, active compounds read low
[19] = locus YDL101C, strain DUN1, active compounds read low
[20] = locus YDL108W, strain KIN28, active compounds read low
[21] = locus YDL132W, strain cdc53, active compounds read low
[22] = locus YDL214C, strain PRR2, active compounds read low
[23] = locus YDR052C, strain DBF4, active compounds read low
[24] = locus YDR054C, strain cdc34, active compounds read low
[25] = locus YDR226W, strain ADK1, active compounds read low
[26] = locus YDR477W, strain SNF1, active compounds read low
[27] = locus YER123W, strain YCK3, active compounds read low
[28] = locus YER133W, strain GLC7, active compounds read low
[29] = locus YFL009W, strain cdc4, active compounds read low
[30] = locus YFL029C, strain CAK1, active compounds read low
[31] = locus YFR003C, strain YPI1, active compounds read low
[32] = locus YFR019W, strain FAB1, active compounds read low
[33] = locus YFR028C, strain CDC14, active compounds read low
[34] = locus YGR040W, strain KSS1, active compounds read low
[35] = locus YGR052W, strain FMP48, active compounds read low
[36] = locus YGR092W, strain DBF2, active compounds read low
[37] = locus YHR030C, strain SLT2, active compounds read low
[38] = locus YHR079C, strain IRE1, active compounds read low
[39] = locus YHR082C, strain KSP1, active compounds read low
[40] = locus YHR205W, strain SCH9, active compounds read low
[41] = locus YIL147C, strain SLN1, active compounds read low
[42] = locus YJL095W, strain BCK1, active compounds read low
[43] = locus YJL128C, strain PBS2, active compounds read low
[44] = locus YJL157C, strain FAR1, active compounds read low
[45] = locus YJR016C, strain ILV3, active compounds read low
[46] = locus YJR066W, strain TOR1 (second series), active compounds read low
[47] = locus YJR066W, strain TOR1, active compounds read low
[48] = locus YKL048C, strain ELM1, active compounds read low
[49] = locus YKL067W, strain YNK1, active compounds read low
[50] = locus YKL101W, strain HSL1, active compounds read low
[51] = locus YKL193C, strain SDS22, active compounds read low
[52] = locus YKL203C, strain TOR2, active compounds read low
[53] = locus YLR113W, strain HOG1, active compounds read low
[54] = locus YLR133W, strain CKI1, active compounds read low
[55] = locus YLR403W, strain SFP1, active compounds read low
[56] = locus YML070W, strain DAK1, active compounds read low
[57] = locus YMR001C, strain CDC5, active compounds read low
[58] = locus YMR205C, strain PFK2 (second series), active compounds read low
[59] = locus YMR277W, strain FCP1, active compounds read low
[60] = locus YNL006W, strain LST8, active compounds read low
[61] = locus YNL020C, strain ARK1, active compounds read low
[62] = locus YNL161W, strain CBK1, active compounds read low
[63] = locus YNL183C, strain NPR1, active compounds read low
[64] = locus YNL207W, strain RIO2, active compounds read low
[65] = locus YNL222W, strain SSU72, active compounds read low
[66] = locus YNL307C, strain MCK1 (second series), active compounds read low
[67] = locus YOL078W, strain AVO1, active compounds read low
[68] = locus YOL136C, strain PFK27, active compounds read low
[69] = locus YOR061W, strain CKA2, active compounds read low
[70] = locus YOR119C, strain RIO1, active compounds read low
[71] = locus YOR231W, strain MKK1, active compounds read low
[72] = locus YOR329C, strain SCD5, active compounds read low
[73] = locus YPL031C, strain PHO85, active compounds read low
[74] = locus YPL153C, strain RAD53, active compounds read low
[75] = locus YPL204W, strain HRR25, active compounds read low
[76] = locus YPL209C, strain IPL1, active compounds read low
[77] = locus YPL256C, strain CLN2, active compounds read low
[78] = locus YPR025C, strain CCL1, active compounds read low
[79] = locus YPR106W, strain ISR1, active compounds read low
[80] = locus YPR111W, strain DBF20, active compounds read low
[81] = strain NNK1, active compounds read low
[82] = strain TSCII, active compounds read low

SMILES: CN=C(N)NCCC[C@H](N)C(=O)O
- normalized growth [1]: 1.02
- normalized growth [2]: 0.993
- normalized growth [3]: 1.03
- normalized growth [4]: 1.04
- normalized growth [5]: 0.992
- normalized growth (locus YMR263W, strain SAP30, active compounds read low): 0.99
- normalized growth [6]: 1.02
- normalized growth [7]: 1.01
- normalized growth [8]: 1.01
- normalized growth [9]: 1.01
- normalized growth [10]: 1.01
- normalized growth [11]: 1

SMILES: COc1cccc2c1[C@@H]1CN(CCCCn3c(=O)[nH]c4c(sc5ncc(-c6ccccc6)nc54)c3=O)C[C@@H]1CO2
- normalized growth [1]: 0.921
- normalized growth [2]: 0.969
- normalized growth [3]: 0.962
- normalized growth (locus YDR150W, strain NUM1, active compounds read low): 1.01
- normalized growth [4]: 0.963
- normalized growth [5]: 1.01
- normalized growth (locus YNL128W, strain TEP1, active compounds read low): 1.02
- normalized growth [6]: 0.929
- normalized growth [7]: 1.03
- normalized growth [8]: 1
- normalized growth [9]: 1
- normalized growth [10]: 0.93
- normalized growth (locus YPL055C, strain LGE1, active compounds read low): 0.781 (active)
- normalized growth [11]: 0.984

SMILES: Cc1nc(C(F)(F)F)ccc1C(=O)Sc1nnc(-c2ccc(C(F)(F)F)nc2C)o1
- normalized growth [12]: 0.946
- normalized growth [13]: 0.95
- normalized growth [14]: 0.954
- normalized growth [15]: 0.955
- normalized growth [16]: 0.952
- normalized growth [17]: 0.951
- normalized growth [18]: 0.955
- normalized growth [19]: 0.961
- normalized growth [20]: 0.952
- normalized growth [21]: 0.956
- normalized growth [22]: 0.901
- normalized growth [23]: 0.949
- normalized growth [24]: 0.939
- normalized growth [25]: 0.946
- normalized growth [26]: 0.943
- normalized growth [27]: 0.858
- normalized growth [28]: 0.936
- normalized growth [29]: 0.946
- normalized growth [30]: 0.947
- normalized growth [31]: 0.952
- normalized growth [32]: 0.976
- normalized growth [33]: 0.959
- normalized growth [34]: 0.956
- normalized growth [35]: 0.929
- normalized growth [36]: 0.864
- normalized growth [37]: 0.617 (active)
- normalized growth [38]: 0.737
- normalized growth [39]: 0.962
- normalized growth [40]: 0.732
- normalized growth [41]: 0.952
- normalized growth [42]: 0.861
- normalized growth [43]: 0.902
- normalized growth [44]: 0.945
- normalized growth [45]: 0.952
- normalized growth [46]: 0.716
- normalized growth [47]: 0.935
- normalized growth [48]: 0.937
- normalized growth [49]: 0.893
- normalized growth [50]: 0.886
- normalized growth [51]: 0.949
- normalized growth [52]: 0.989
- normalized growth [53]: 0.515 (active)
- normalized growth [54]: 0.924
- normalized growth [55]: 0.945
- normalized growth [56]: 0.89
- normalized growth [57]: 0.953
- normalized growth [58]: 0.918
- normalized growth [59]: 0.951
- normalized growth [60]: 0.959
- normalized growth [61]: 0.889
- normalized growth [62]: 0.936
- normalized growth [63]: 0.905
- normalized growth [64]: 0.942
- normalized growth [65]: 0.954
- normalized growth [66]: 0.868
- normalized growth [67]: 0.949
- normalized growth [68]: 0.876
- normalized growth [69]: 0.887
- normalized growth [70]: 1.02
- normalized growth [71]: 0.802
- normalized growth [72]: 0.953
- normalized growth [73]: 0.94
- normalized growth [74]: 0.963
- normalized growth [75]: 0.934
- normalized growth [76]: 0.95
- normalized growth [77]: 0.605 (active)
- normalized growth [78]: 0.949
- normalized growth [79]: 0.951
- normalized growth [80]: 0.919
- normalized growth [81]: 0.928
- normalized growth [82]: 0.943

SMILES: Cc1nc(C(F)(F)F)ccc1-c1nnc(SC(=O)c2ccc(Cl)cc2)o1
- normalized growth [12]: 0.875 (active)
- normalized growth [13]: 0.883 (active)
- normalized growth [14]: 0.884 (active)
- normalized growth [15]: 0.888 (active)
- normalized growth [16]: 0.878 (active)
- normalized growth [17]: 0.882 (active)
- normalized growth [18]: 0.884 (active)
- normalized growth [19]: 0.866 (active)
- normalized growth [20]: 0.882 (active)
- normalized growth [21]: 0.877 (active)
- normalized growth [22]: 0.648 (active)
- normalized growth [23]: 0.886 (active)
- normalized growth [24]: 0.857 (active)
- normalized growth [25]: 0.867 (active)
- normalized growth [26]: 0.82
- normalized growth [27]: 0.49 (active)
- normalized growth [28]: 0.792
- normalized growth [29]: 0.868 (active)
- normalized growth [30]: 0.872 (active)
- normalized growth [31]: 0.879 (active)
- normalized growth [32]: 0.81
- normalized growth [33]: 0.881 (active)
- normalized growth [34]: 0.831
- normalized growth [35]: 0.638
- normalized growth [36]: 0.568
- normalized growth [37]: 0.358 (active)
- normalized growth [38]: 0.442 (active)
- normalized growth [39]: 0.617 (active)
- normalized growth [40]: 0.348 (active)
- normalized growth [41]: 0.885 (active)
- normalized growth [42]: 0.532
- normalized growth [43]: 0.747 (active)
- normalized growth [44]: 0.764
- normalized growth [45]: 0.87 (active)
- normalized growth [46]: 0.393 (active)
- normalized growth [47]: 0.631
- normalized growth [48]: 0.785 (active)
- normalized growth [49]: 0.641 (active)
- normalized growth [50]: 0.639 (active)
- normalized growth [51]: 0.874 (active)
- normalized growth [52]: 0.862
- normalized growth [53]: 0.229 (active)
- normalized growth [54]: 0.684 (active)
- normalized growth [55]: 0.818
- normalized growth [56]: 0.604 (active)
- normalized growth [57]: 0.875 (active)
- normalized growth [58]: 0.682 (active)
- normalized growth [59]: 0.876 (active)
- normalized growth [60]: 0.888 (active)
- normalized growth [61]: 0.655 (active)
- normalized growth [62]: 0.865 (active)
- normalized growth [63]: 0.566 (active)
- normalized growth [64]: 0.874 (active)
- normalized growth [65]: 0.877 (active)
- normalized growth [66]: 0.589 (active)
- normalized growth [67]: 0.874 (active)
- normalized growth [68]: 0.604 (active)
- normalized growth [69]: 0.644 (active)
- normalized growth [70]: 0.909
- normalized growth [71]: 0.454 (active)
- normalized growth [72]: 0.877 (active)
- normalized growth [73]: 0.81
- normalized growth [74]: 0.837
- normalized growth [75]: 0.782
- normalized growth [76]: 0.877 (active)
- normalized growth [77]: 0.334 (active)
- normalized growth [78]: 0.877 (active)
- normalized growth [79]: 0.833 (active)
- normalized growth [80]: 0.803 (active)
- normalized growth [81]: 0.786 (active)
- normalized growth [82]: 0.865 (active)
